# Screening results (PubChem BioAssay)
# 12-LOX inh – Primary qHTS assay for inhibitors of human arachidonate 12S-lipoxygenase (ALOX12): Round 2; purified 12hLO, xylenol orange hydroperoxide absorbance; actives 1.1% (n = 580,000); Potency, µM (titrated, usually from 108 µM), for the others: at the highest dose activity change, negative = inhibition, usual class: inhibitors; AID 1671190, 2021; active means well fitted inhibition curve with a large enough effect; inconclusive means small, poorly fitted or top-dose-only effect, or another doubt; inactive means no such curve, though single readings can be large or run the other way; further: potency means the concentration at half of the fitted maximal effect; on the % scale 0 is the no-effect control and ±100 the full control effect
# Target sequence (P18054 whole entry, looked up): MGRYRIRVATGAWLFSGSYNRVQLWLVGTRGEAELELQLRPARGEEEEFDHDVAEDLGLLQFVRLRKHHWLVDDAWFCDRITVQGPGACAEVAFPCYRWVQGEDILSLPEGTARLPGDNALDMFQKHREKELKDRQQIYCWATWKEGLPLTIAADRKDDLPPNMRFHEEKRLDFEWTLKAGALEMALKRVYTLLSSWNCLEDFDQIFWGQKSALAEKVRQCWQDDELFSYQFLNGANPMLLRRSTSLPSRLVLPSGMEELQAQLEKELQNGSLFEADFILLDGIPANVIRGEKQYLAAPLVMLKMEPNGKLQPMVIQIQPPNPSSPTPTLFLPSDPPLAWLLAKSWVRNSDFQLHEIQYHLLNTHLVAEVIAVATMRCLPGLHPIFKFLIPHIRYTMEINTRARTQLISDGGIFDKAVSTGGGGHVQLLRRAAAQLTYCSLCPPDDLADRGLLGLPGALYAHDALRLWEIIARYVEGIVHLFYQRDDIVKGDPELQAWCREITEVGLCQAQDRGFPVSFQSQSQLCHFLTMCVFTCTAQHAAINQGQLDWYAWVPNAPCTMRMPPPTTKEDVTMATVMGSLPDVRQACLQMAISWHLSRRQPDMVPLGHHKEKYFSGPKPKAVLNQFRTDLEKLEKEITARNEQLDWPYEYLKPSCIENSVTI
#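 Purified human 12hLO at 150 nM in 25 mM Hepes, 0.01% Triton X-100, pH 7.0, preincubated 15 min at room temperature with compound. Reaction started with 40 uM arachidonic acid, 30 min at room temperature. Hydroperoxide measured by Fe-xylenol orange, 573/405 nm absorbance ratio.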
# LDHA block – qHTS assay for inhibitors of human lactate dehydrogenase; L-lactate dehydrogenase A chain (Homo sapiens), P00338; purified LDHA, NADH/diaphorase-resazurin fluorescence; active compounds read low; activity change, % (values are at about 110 or 230 µM); actives 0.15% (n = 480,000); AID 1347041, 2019; in the data active means activity change below about -30%; inconclusive means mostly about -25% to -30%;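 further: plate controls were DMSO wells for no effect and wells without enzyme for full effect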
#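 Resorufin fluorescence (ex540/em590), read at 0 and 20 min after diaphorase/resazurin addition, reports the NADH left after a 5 min room-temperature reaction of 2 nM human LDH5 with 0.06 mM NADH and 0.2 mM pyruvate.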
# BCR signal inh – qHTS Assay to Find Inhibitors of Chronic Active B-Cell Receptor Signaling; actives 0.05% (n = 340,000); AID 493014, 2011; Potency, µM (doses to about 46.1 µM), without a hit: at the highest dose activity change, negative = inhibition, hits mostly inhibitors; ABC-DLBCL IkBa-CBG/CBR reporter, luminescence ratio, 4 h; active means well fitted inhibition curve with a large enough effect in the signal ratio, with a control signal flat, not every such curve was filed as active; inconclusive means small, poorly fitted or top-dose-only effect, or effect the other way, or a change in a side signal; the % refers to the signal ratio;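 further: potency means the concentration at half of the fitted maximal effect; plate controls were basal doxycycline-induced cells for no effect and cells given 10 µM MG132 for full effect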
#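 TMD8 human ABC-DLBCL cells with doxycycline-inducible IκBα–green luciferase fusion and unfused red luciferase, in 0.5% FBS medium; compounds up to 46 uM, 4 h at 37C. Green/red luminescence ratio, filter-overlap corrected, fitted to concentration-response curves.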
# ClpP mod – qHTS Assay for Activators of ClpP; purified B. subtilis ClpP, FRET peptide cleavage, 20 min; Potency, µM (doses to about 57.5 µM), inactives show top-dose activity change, negative = active; actives 1.9% (n = 340,000); AID 651965, 2013; ATP-dependent Clp protease proteolytic subunit (Bacillus subtilis (strain 168)), P80244; active means well fitted falling curve with a large enough effect; inconclusive means small, poorly fitted or top-dose-only effect; inactive means no such curve, though single readings can be large or run the other way; further: potency means the concentration at half of the fitted maximal effect; the source files actives as falling curves though it sought activators and does not explain the sign; nearly all actives have a fitted effect of over 65% in size
#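 Buffer: 100 mM Tris/HCl pH8, 100 mM KCl, 0.05% low protease BSA, 2.5% glycerol, 0.01% Tween-20. ClpP 10 microg/mL final; 20 min RT; delta FRET normalized to ADEP and DMSO controls.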
# KCNH2 WT inh – qHTS for Inhibitors of KCHN2 3.1: Wildtype qHTS | Voltage-gated inwardly rectifying potassium channel KCNH2 (Homo sapiens), Q12809 | U2OS, BacMam KCNH2, thallium flux FluxOr; active compounds read low | activity change, % at 1.84 µM | actives 0.37% (n = 340,000) | AID 720551, 2013;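 active means maximum activity change below -70%; inconclusive means maximum activity change between -70% and -50%; inactive means maximum activity change above -50%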; further: on the % scale 0 is the no-effect control and ±100 the full control effect
#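 U2OS cells were transduced with wild-type KCNH2 virus (2.03 x 10^8 / mL) for 4 h at room temperature, then cultured overnight at 37 C. Thallium flux was read with FluxOr dye. Rate constants were normalized to DMSO controls.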
# KCNH2 3.1 block – qHTS for Inhibitors of KCHN2 3.1: Mutant qHTS | Potassium voltage-gated channel subfamily H member 2, brain isoform KCNH2 3.1 (human) | U2OS KCNH2 3.1, thallium flux FluxOr; active compounds read low | activity change, % (tested at about 1.8 µM) | actives 0.95% (n = 340,000) | AID 720553, 2013;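 active means maximum activity change below -70%; inconclusive means maximum activity change from -70% to -50%; inactive means maximum activity change above -50%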;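 further: thallium influx rate constant from kinetic fluorescence after stimulation buffer; on the % scale 0 is the no-effect control and ±100 the full control effect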
#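 Channel expression came from 3.1 mutant virus (1.77 x 10^8 /mL) applied to suspended U2OS cells for 4 h. Flux was tracked with FluxOr dye plus Red40 quencher, and kinetic rate constants normalized to controls.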
# * hit, by the source's call; i = inactive; ? = inconclusive; · = no result shown; ! = a repeat was not active; [ ] = remark or other dose. In the library only some 3% were active in any assay of this set; here they are far more common.
SMILES,12-LOX inh,LDHA block,BCR signal inh,ClpP mod,KCNH2 WT inh,KCNH2 3.1 block
Cc1ccc(S(=O)(=O)N2CCCC2C(=O)n2nc(C)c(Sc3ccccc3)c2C)cc1 (stereo not given),?,-34.8*,·,·,·,·
Cc1oc(-c2ccccc2)nc1CC(=O)NCCC(=O)N1CCCC1,-27.4%,-0.3,·,·,·,·
Cc1ncoc1C(=O)N1CC(c2noc(C3CCCN3CC3CC3)n2)C1 (stereo not given),47.0%,·,·,·,·,·
O=[N+]([O-])c1ccc(/C=N/Nc2cccc(Cl)c2)cc1,3.16µM*,10.0,·,·,·,·
Cc1cnc(C(=O)NCC(O)c2ccccc2C(F)(F)F)cn1 (stereo not given),-50.4%,-0.8,·,·,·,·
CN(C)C(CNC(=O)c1cc(S(=O)(=O)N(C)c2ccc(F)cc2)ccc1Cl)c1ccco1 (stereo not given),-0.2%,-1.7,-5.8%,-2.2%,-2.2,-4.6
COC(=O)C1=C(C)N(Cc2ccc(Cl)cc2)C(=S)NC1c1ccc(Br)cc1 (stereo not given),31.6µM*,·,·,·,·,·
Cc1ccc(-c2ccc(CCC(=O)O)n2Cc2ccco2)cc1,?,-1.9,?,31.6µM*,-0.9,1.2
COc1ccc(C(=O)N(Cc2cc3cccc(C)c3[nH]c2=O)c2ccccc2)cc1,?,-4.0,·,·,·,·
COc1ccc(CNC(=O)CSc2nc(-c3ccc4c(c3)OCO4)ccc2C#N)cc1OC,?,-4.9,·,·,·,·
CCCOP(=O)(c1ccc(N(C)C)cc1)C(Nc1ccccc1)c1ccc(N(C)C)cc1 (stereo not given),-1.3%,2.3,-9.8%,-10.5%,0.8,-21.0
COc1ccc(CC2(CO)CCN(Cc3ccc(OC(F)(F)F)cc3)CC2)cc1,?,0.8,2.1%,·,?,-81.3*
Cc1ccc([N+](=O)[O-])cc1NC(=O)CCCOc1ccccc1,-13.2%,-8.9,3.7%,-6.5%,3.4,-109.6*
O=C1N(C2CCNCC2)C(c2ccncc2)C12CCCCC2 (stereo not given),19.1%,·,·,·,·,·
CCOc1cc(C2CC(=O)N3CN(c4ccccc4)CSC3=C2C#N)cc(Br)c1O (stereo not given),1.78µM*,16.4,·,·,·,·
COc1ccc(Cl)cc1-n1c(C)cc(C=O)c1C,0.0%,-8.8,?,31.6µM*,0.5,-13.4
Cc1ccc(-c2[nH]c(-c3ccccc3)nc2SCC(=O)NCC2CCCO2)cc1 (stereo not given),-25.1%,-6.0,-1.5%,28.2µM*!,-13.4,-25.8
O=C(N[C@@H]1C[C@H](Cn2cc(-c3cccnc3)nn2)[C@@H](O)[C@H]1O)C1CCCC1,80.3%,·,·,·,·,·
COc1ccccc1CNC[C@H]1Cn2cc(-c3ccc(C)cc3)nc2CO1,26.1%[176 µM],·,·,·,·,·
CCCCNC(=O)c1cc2c(=O)n3cccc(C)c3nc2n(CCN2CCOCC2)c1=N,127.0%,-1.1,9.5%,12.6µM*,17.1,-4.9
c1nc2sc3c(c2c2nnnn12)CCCC3,-15.2%,1.3,?,15.8µM*,0.5,3.2
COc1cc(CNCc2cccc3ccccc23)cc(OC)c1,0.708µM*,-11.3,-0.5%,2.2%,4.9,5.8
CC(=O)OCC(=O)c1ccc2ccn(C(C)=O)c2c1,-0.9%,-4.0,3.2%,35.5µM*,3.7,-0.8
O=C(Cn1cc([N+](=O)[O-])cn1)NC1CCCCCC1,-2.7%,-4.3,1.1%,·,-0.3,-2.6
Cc1cc2ccccc2c(=O)n1CC(=O)NCc1ccco1,10.9%,-5.0,?,?,-11.2,-12.5
SMILES,12-LOX inh,LDHA block,BCR signal inh,ClpP mod,KCNH2 WT inh,KCNH2 3.1 block
Cc1ccc(CC(CC(=O)O)C(=O)NCc2ccccc2)cc1 (stereo not given),11.1%,-2.9,-0.7%,15.8µM*,3.0,-12.0
Cc1ccc(CNC(=O)C2CCC(=O)N(CCc3cccc(F)c3)C2)cc1 (stereo not given),i,-0.2,0.4%,-2.7%,-5.0,-84.4*
N#Cc1nc(-c2ccccc2Cl)oc1N1CCCCC1,?,-3.2,?,10µM*,-2.5,11.8
CCCNc1nc(-c2ccc(S(=O)(=O)N3CCCCCC3)cc2)cs1,31.6µM*,-0.9,·,·,·,·
Cc1cc(C)cc(NC(=O)CCc2c(C)nc3c4cccnc4nn3c2C)c1,-25.2%,1.9,·,3.9%,·,·
CC(OC(=O)c1ccccc1NCCO)C(=O)NCC(=O)Nc1ccc(F)c(F)c1F (stereo not given),-22.3%,4.7,-1.2%,15.8µM*,16.6,-6.1
CCc1c(C)nc(SCC(=O)N2CCN(c3ccccc3)CC2)[nH]c1=O,-17.4%,-4.9,10.6%,·,-78.5*,·
O=C(NC1CCCc2c1[nH]c1ccccc21)c1n[nH]c2c1CCC2 (stereo not given),4.3%,·,·,·,·,·
Cn1nc(C2CCN(C(=O)c3ccncc3)CC2)c2c1CCOC2,41.6%,·,·,·,·,·
COc1ccc(-c2nnc(-c3ccc(N)cc3)o2)cc1,-14.9%,-4.7,?,28.2µM*,-0.4,0.5
Cc1ccc(NC(=O)CC2=C3CCCCC3N(C)C2=O)cc1 (stereo not given),15.7%,·,·,·,·,·
O=C(O)c1ccccc1-c1ccccc1C(=O)NCc1ccccc1F,18.5%,-8.0,-1.8%,8.91µM*,-5.0,3.9
COC(=O)c1c(NC(=O)CN2CCC3(O)CCCCC3C2c2cc(OC)ccc2OC)sc(C)c1C (stereo not given),-15.3%,-0.9,-1.3%,28.2µM*,-6.0,?
CCOc1ccc(C(=O)N2CCN(c3cccc(C)c3C)CC2)cc1,-1.2%,-1.5,·,-3.1%,9.8,-74.0*
Cc1noc(Cn2cnc3ccc(Br)cc3c2=O)n1,-1.5%,-0.1,·,·,·,·
CCCC(=O)Nc1ccccc1NC(=O)c1ccc(C)cc1,-17.7%,6.1,·,·,·,·
O=C(c1ccc2cc[nH]c2c1)N1CCC(n2cc(-c3nc(-c4ccccc4)no3)nn2)CC1,-18.8%,·,·,·,·,·
Cc1cccc(-c2nnc(C(C)Nc3cccc(C(=O)NC4CC4)c3)o2)c1 (stereo not given),-3.3%,-0.9,·,-10.4%,6.7,-72.8*
O=C1C2=C(Nc3ccccc3SC2c2ccc(O)cc2)c2ccccc21 (stereo not given),?,-2.4,·,·,·,·
c1coc(CNc2nc(N3CCCCC3)nc3ccccc23)c1,-37.1%,-3.9,-3.2%,22.4µM*,13.8,-18.0
